Assay results from PubChem BioAssay AID1159580 (chemical genetic matrix, 2015).
Where “and” joins values, the source holds several entries; their conditions need not be identical. Equal entries are not always repeated. Screen size: about 5,500 compounds; about 2,000 (36%) were called active. About 18% were inconclusive and are not listed. Cut-off read from the data, not from the text of the source: active = normalized growth mostly below about 0.91 (no sharp cut-off); inconclusive = no clear call, values can overlap the other calls; inactive = mostly above about 0.92. Some of the results follow.

Assay: chemical genetic growth profiling, strain panel (AID 1159580);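 note: tested at 20 µM; growth read once vehicle control cultures reached saturation at 30 °C; 1 = growth at the plate median or of vehicle wells; lower values mean less growth of the strain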
Details: S. cerevisiae deletion strains, growth OD

Measured: normalized growth

COc1ccc(C[C@H](N)C(=O)N[C@@H]2[C@@H](CO)OC(n3cnc4c(N(C)C)ncnc43)[C@@H]2O)cc1 (stereo partly specified)
inactive: locus YAL013W, strain DEP1, hits give low values 1.01 | locus YAL021C, strain ccr4, hits give low values 0.977 | locus YAL026C, strain drs2, hits give low values 0.996 | locus YAL030W, strain snc1, hits give low values 0.996 | locus YBL061C, strain skt5, hits give low values 0.996 | locus YBR009C, strain hhf1, hits give low values 0.988 | locus YBR021W, strain FUR4, hits give low values 1 | locus YBR023C, strain chs3, hits give low values 0.986 | locus YBR171W, strain sec66, hits give low values 0.976 | locus YBR229C, strain ROT2, hits give low values 1.01 | locus YBR231C, strain swc5, hits give low values 0.994 | locus YBR279W, strain paf1, hits give low values 0.992 | locus YCL011C, strain gbp2, hits give low values 1 | locus YCL016C, strain dcc1, hits give low values 1.01 | locus YCL029C, strain bik1, hits give low values 1.02 | locus YCL069W, strain vba3, hits give low values 0.992 | locus YCR088W, strain abp1, hits give low values 0.992 | locus YDL005C, strain med2, hits give low values 0.995 | locus YDL035C, strain GPR1, hits give low values 1 | locus YDL040C, strain nat1, hits give low values 1.01 | locus YDL074C, strain BRE1, hits give low values 0.988 | locus YDL101C, strain DUN1, hits give low values 1.01 | locus YDL134C, strain PPH21, hits give low values 1 | locus YDL185W, strain tfp1, hits give low values 1.02 | locus YDL192W, strain arf1, hits give low values 1.02 | locus YDR001C, strain nth1, hits give low values 0.982 | locus YDR069C, strain doa4, hits give low values 0.981 | locus YDR101C, strain arx1, hits give low values 1.02 | locus YDR137W, strain rgp1, hits give low values 1.01 | locus YDR150W, strain NUM1, hits give low values 1 | locus YDR159W, strain sac3, hits give low values 0.981 | locus YDR162C, strain NBP2, hits give low values 1.02 | locus YDR195W, strain ref2 0.969 | locus YDR297W, strain sur2, hits give low values 0.996 | locus YDR318W, strain mcm21, hits give low values 1.02 | locus YDR334W, strain swr1, hits give low values 0.977 | locus YDR335W, strain msn5, hits give low values 0.985 | locus YDR388W, hits give low values 1.02 | locus YDR392W, strain spt3, hits give low values 1.01 | locus YDR502C, strain sam2, hits give low values 1 | locus YEL003W, strain gim4, hits give low values 0.999 | locus YEL037C, strain rad23, hits give low values 1 | locus YEL061C, strain CIN8 (second series), hits give low values 0.99 | locus YEL061C, strain CIN8, hits give low values 1 | locus YER015W, strain faa2, hits give low values 0.991 | locus YER016W, strain bim1, hits give low values 1.01 | locus YER110C, hits give low values 1.02 | locus YER111C, strain swi4, hits give low values 0.977 | locus YER155C, strain BEM2 (second series), hits give low values 1.03 | locus YER155C, strain BEM2, hits give low values 1 | locus YER167W, strain BCK2, hits give low values 1.02 | locus YFR010W, strain ubp6, hits give low values 0.995 | locus YGL078C, strain dbp3, hits give low values 1.02 | locus YGL086W, strain mad1, hits give low values 1.02 | locus YGL167C, strain pmr1, hits give low values 1.01 | locus YGL173C, strain kem1, hits give low values 0.988 | locus YGL227W, strain vid30, hits give low values 0.992 | locus YGL240W, strain doc1, hits give low values 0.987 | locus YGL248W, strain PDE1, hits give low values 1.01 | locus YGL253W, strain hxk2, hits give low values 0.981 | locus YGR078C, strain PAC10, hits give low values 0.99 | locus YGR135W, strain pre9, hits give low values 1 | locus YGR229C, strain SMI1, hits give low values 0.996 | locus YGR252W, strain gcn5, hits give low values 1.06 | locus YHR013C, strain ard1, hits give low values 0.983 | locus YHR027C, strain rpn1, hits give low values 0.991 | locus YHR030C, strain SLT2, hits give low values 1.01 | locus YHR079C, strain IRE1 (second series), hits give low values 1.02 | locus YHR079C, strain IRE1, hits give low values 0.98 | locus YHR094C, strain hxt1, hits give low values 1.02 | locus YHR129C, strain ARP1, hits give low values 1.01 | locus YHR142W, strain chs7, hits give low values 1 | locus YHR200W, strain rpn10, hits give low values 1.03 | locus YIL066C, strain RNR3, hits give low values 1.02 | locus YIL073C, strain SPO22, hits give low values 1.06 | locus YIL125W, strain kgd1, hits give low values 1.01 | locus YIR030C, strain dcg1, hits give low values 1.02 | locus YJL092W, strain hpr5, hits give low values 0.988 | locus YJL095W, strain BCK1 (second series), hits give low values 1 | locus YJL095W, strain BCK1, hits give low values 0.997 and 0.996 | locus YJL115W, strain asf1, hits give low values 0.984 | locus YJL129C, strain trk1, hits give low values 0.987 | locus YJL134W, strain LCB3, hits give low values 1 | locus YJL154C, strain vps35, hits give low values 0.996 | locus YJL164C, strain tpk1, hits give low values 1.01 | locus YJL166W, strain qcr8, hits give low values 0.979 | locus YJL168C, strain set2, hits give low values 1.01 | locus YJL187C, strain SWE1 (second series), hits give low values 1.01 | locus YJL187C, strain SWE1, hits give low values 0.998 | locus YJR043C, strain POL32, hits give low values 0.995 | locus YJR066W, strain TOR1, hits give low values 0.937
